MEKK2 WT-MEK5: raises or lowers MEK5 binding to wildtype human MEKK2 PB1 domain. Q9Y2U5. bead flow cytometry, Alexa488-MEK5 binding to MEKK2 WT; actives lie on both sides. binding response (% of control), % at 10 µM. hit rate 1.1% among 290,000; in the data active = binding response below about 67% or above about 130%
Mot1-301 SUMO: blocks SUMOylation pathway, rescuing yeast Mot1-301 growth. S. cerevisiae Mot1-301 growth rescue, ATP luminescence, 38.5C; percent above DMSO median, 100 means doubled. growth rescue, % at 18.8 µM. hit rate 1% among 320,000. AID 2716;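 active = every valid replicate shows activation above 250% relative to neutral control wells; inactive = the rest, any valid replicate at or below 250%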;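 also: OY570 slx delta 5 strain wells were the positive control but not used for scaling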
CHT PAM: human CHT allosteric activation. hit rate 0.49% among 310,000. Q9GZV3. CHT-expressing cells, membrane potential dye, choline EC20; hits give high values; LV-AA mutant CHT in HEK293 cells. AID 488977. B-score at 10 µM;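 active = initial fluorescence not abnormally high and integrated response B-score, plate-corrected, over 3 SD above library mean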
Target sequence (Q9GZV3 whole entry, looked up): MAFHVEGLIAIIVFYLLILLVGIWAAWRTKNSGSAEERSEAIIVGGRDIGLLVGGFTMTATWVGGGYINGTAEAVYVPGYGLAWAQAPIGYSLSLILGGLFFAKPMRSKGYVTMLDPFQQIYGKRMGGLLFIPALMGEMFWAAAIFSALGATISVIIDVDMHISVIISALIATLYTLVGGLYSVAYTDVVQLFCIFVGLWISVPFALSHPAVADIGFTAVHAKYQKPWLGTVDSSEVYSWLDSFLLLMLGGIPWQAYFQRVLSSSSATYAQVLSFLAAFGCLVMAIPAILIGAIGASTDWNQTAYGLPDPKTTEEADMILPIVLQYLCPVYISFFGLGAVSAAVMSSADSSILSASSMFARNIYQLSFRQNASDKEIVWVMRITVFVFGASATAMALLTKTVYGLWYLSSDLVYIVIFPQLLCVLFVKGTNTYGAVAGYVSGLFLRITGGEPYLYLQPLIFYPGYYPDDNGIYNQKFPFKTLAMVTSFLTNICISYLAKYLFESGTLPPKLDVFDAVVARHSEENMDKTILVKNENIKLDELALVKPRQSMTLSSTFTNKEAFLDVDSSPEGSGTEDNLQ
CHT inh: inhibitors of human choline transporter CHT; Q9GZV3; CHT-expressing cells, membrane potential dye, choline response; hits give low values; B-score at 10 µM; hit rate 0.86% among 310,000; AID 488975;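 active = B-score over 3 SD under the library average, and starting fluorescence ratio not unusually high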;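 also: choline stimulus applied at its EC90 after an EC20 pre-addition; B-score computed on integrated fluorescence ratio after choline addition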
MEKK2mut PB1 HTS: signal of MEK5 binding to mutant human MEKK2 PB1 domain | percent response, % at 10 µM | hit rate 0.35% among 290,000 | bead flow cytometry, Alexa488-MEK5 binding to MEKK2 mutant; in the data active = percent response above about 24%, passing the limit was not always enough
MEKK3 PB1 HTS: raises or lowers MEK5 binding to the human MEKK3 PB1 domain; binding response (% of control), % at 10 µM; hit rate 1.4% among 290,000; AID 1529; bead-based flow cytometry, Alexa488-MEK5 binding to MEKK3; actives lie on both sides; 0 = blocked by unlabeled MEK5, 100 = vehicle;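 active = binding response more than 3 SD above or below the average of its plate-row segment, actives on both sides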;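 also: Alexa488 bead fluorescence after subtracting the streptavidin-only scavenger bead signal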
MEKK2wt confirm: raises or lowers MEK5 binding to wildtype human MEKK2, retest; shares compounds with MEKK3 PB1 HTS; bead flow cytometry, Alexa488-MEK5 binding to MEKK2 WT; actives lie on both sides; binding response (% of control), % at 10 µM; hit rate 2.4% among 5,900; in the data active = binding response below about 16% or above about 210%; inactive = in between
MEKK2mut confirm: signal of MEK5 binding to mutant human MEKK2, retest. shares compounds with MEKK3 PB1 HTS. bead flow cytometry, Alexa488-MEK5 binding to MEKK2 mutant. percent response, % at 10 µM. hit rate 2% among 5,900; in the data active = percent response mostly above about 71%, no sharp cut-off; inactive = mostly below about 38%;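 also: higher means compound restores mutant binding toward wildtype level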
MEKK3-MEK5 inh: MEKK3-MEK5 PB1 inhibition, single concentration confirmation | bead flow cytometry, Alexa488-MEK5 binding to MEKK3; hits give low values | hit rate 1.8% among 5,900 | shares compounds with MEKK3 PB1 HTS | AID 1894 | binding response (% of control), % at 10 µM;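 active = binding response below 72% of control, or above a set upper limit, though filed actives all read lower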;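 also: 100% = DMSO only wells and 0% = binding blocked by excess unlabeled MEK5; lower values mean stronger disruption of MEK5 binding to MEKK3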
The depositor's hits bear a star; ! = not confirmed by another sample; [ ] = dose if it differs, or a comment. An excerpt weighted towards active compounds, which were near 4.1% of everything screened.

`NC(N)=N/N=C/c1ccccc1OC(F)F` gave MEKK2 WT-MEK5 104, Mot1-301 SUMO -7, CHT PAM inactive, CHT inh inactive, MEKK2mut PB1 HTS 0 and MEKK3 PB1 HTS 103.
For NC(=O)CN1CCN(S(=O)(=O)c2ccc(Cl)cc2)CC1 the results were MEKK2 WT-MEK5 98, Mot1-301 SUMO -10, CHT PAM inactive, CHT inh inactive, MEKK2mut PB1 HTS -1 and MEKK3 PB1 HTS 102.
Screening COc1ccccc1/C=C/C=N/n1c(-c2cc(C)[nH]n2)n[nH]c1=S returned MEKK2 WT-MEK5 91, Mot1-301 SUMO 19, CHT PAM inactive, CHT inh inactive, MEKK2mut PB1 HTS 1 and MEKK3 PB1 HTS 91.
`CCOc1ccc(C(=O)COC(=O)c2cc(=O)[nH]c3ccccc23)cc1` gave Mot1-301 SUMO -10, CHT PAM inactive and CHT inh inactive.
Clc1ccccc1CN1CCc2sccc2C1 was read as MEKK2 WT-MEK5 0.0*![inhibitor], Mot1-301 SUMO 13, CHT PAM inactive, CHT inh inactive, MEKK2mut PB1 HTS -2, MEKK3 PB1 HTS 70*[inhibitor], MEKK2wt confirm 103, MEKK2mut confirm 3 and MEKK3-MEK5 inh 98.
For CC1(C)NC(=O)N(CC(O)COc2cccc(F)c2)C1=O (centres undefined) the results were MEKK2 WT-MEK5 99, Mot1-301 SUMO 15, CHT PAM inactive, CHT inh inactive, MEKK2mut PB1 HTS 10 and MEKK3 PB1 HTS 104.
For S=c1[nH]nc(COc2ccc(Cl)cc2)n1Cc1ccco1 the results were MEKK2 WT-MEK5 126, Mot1-301 SUMO -24, CHT PAM inactive, CHT inh inactive, MEKK2mut PB1 HTS 6, MEKK3 PB1 HTS 155*, MEKK2wt confirm 105, MEKK2mut confirm 2 and MEKK3-MEK5 inh 103.
Screening CCN1CCN(Cc2ccc(NC(=O)c3cc(NC(=O)c4cc5cccc(OC)c5o4)cc(OC)c3)cc2C(F)(F)F)CC1 returned MEKK2 WT-MEK5 148*, Mot1-301 SUMO 4, CHT PAM inactive, CHT inh inactive, MEKK2mut PB1 HTS 158*, MEKK3 PB1 HTS 124*, MEKK2wt confirm 251*, MEKK2mut confirm 93* and MEKK3-MEK5 inh 111.
For CC(C)(C)n1ncc2c(=O)n(Cc3ccc(Cl)cc3Cl)cnc21 the results were MEKK2 WT-MEK5 2.0*[inhibitor], Mot1-301 SUMO -7, CHT PAM inactive, CHT inh inactive, MEKK2mut PB1 HTS -69, MEKK3 PB1 HTS 2.0*[inhibitor], MEKK2wt confirm 105, MEKK2mut confirm -1 and MEKK3-MEK5 inh 105.
CCOC(=O)C1CCN(S(=O)(=O)c2ccc(C)c(C)c2)CC1 was read as MEKK2 WT-MEK5 89, Mot1-301 SUMO 5, CHT PAM inactive, CHT inh inactive, MEKK2mut PB1 HTS -13 and MEKK3 PB1 HTS 100.
`CCc1ccc(C2CC(c3ccco3)=NN2S(C)(=O)=O)cc1` (centres undefined) gave Mot1-301 SUMO 10, CHT PAM inactive, CHT inh inactive, MEKK2mut PB1 HTS 55*, MEKK3 PB1 HTS 89, MEKK2wt confirm 81, MEKK2mut confirm -9 and MEKK3-MEK5 inh 89.
Screening C#CCOCCOCCOCCNc1nc(N2CCOCC2)nc(N2CCN(C(=O)[C@H](C)n3cc(CCCN=C(N)N)nn3)CC2)n1 returned MEKK2 WT-MEK5 2.0*[inhibitor], Mot1-301 SUMO 6, CHT PAM inactive, CHT inh inactive, MEKK2mut PB1 HTS 5, MEKK3 PB1 HTS 1.0*[inhibitor], MEKK2wt confirm 107, MEKK2mut confirm 2 and MEKK3-MEK5 inh 98.
`Cc1ccc(/C=N/n2nnnc2N)cc1[N+](=O)[O-]` gave MEKK2 WT-MEK5 126, Mot1-301 SUMO -9, CHT PAM inactive, CHT inh inactive, MEKK2mut PB1 HTS 10, MEKK3 PB1 HTS 128*, MEKK2wt confirm 103, MEKK2mut confirm 0 and MEKK3-MEK5 inh 103.
`Cn1c(C(=O)N2CCN(C(=O)c3ccco3)CC2)cc2c(=O)n3ccccc3nc21` gave MEKK2 WT-MEK5 129, CHT PAM inactive, CHT inh inactive, MEKK2mut PB1 HTS 6, MEKK3 PB1 HTS 138*, MEKK2wt confirm 96, MEKK2mut confirm -5 and MEKK3-MEK5 inh 97.
Screening COc1ccc(NC(=O)c2cc(C)no2)cc1OC returned MEKK2 WT-MEK5 105, Mot1-301 SUMO -27, CHT PAM inactive, CHT inh inactive, MEKK2mut PB1 HTS 2 and MEKK3 PB1 HTS 104.
For COc1cc(N2CCCC2)c(OC)cc1/C=C(/C#N)c1ccc(Br)cc1 the results were MEKK2 WT-MEK5 106, Mot1-301 SUMO 2, CHT PAM inactive, CHT inh inactive, MEKK2mut PB1 HTS 189*, MEKK3 PB1 HTS 103, MEKK2wt confirm 101, MEKK2mut confirm 3 and MEKK3-MEK5 inh 96.
CSc1ccc(CN(C)C(=O)C(Cc2ccccc2)NC(=O)c2ccccc2)cc1 (centres undefined) was read as MEKK2 WT-MEK5 100, Mot1-301 SUMO 41, CHT PAM inactive, CHT inh inactive, MEKK2mut PB1 HTS 4 and MEKK3 PB1 HTS 99.

Assay outcomes from PubChem.
